The sample as a whole holds a higher share of hits than the screen did.
ST2 IL33 inh: inhibitors of human ST2 (IL1RL1) binding to IL-33, primary screen, biochemical, AlphaLISA | Interleukin-1 receptor-like 1 (Homo sapiens), Q01638 | AlphaLISA ST2-Fc/biotin-IL-33 interaction, 1 h | inhibition, % for hits at 17 µM | 2.3% of 78,000 active | AID 1259354, 2018; in the data active = inhibition above about 30%
Target sequence (Q01638 whole entry, looked up): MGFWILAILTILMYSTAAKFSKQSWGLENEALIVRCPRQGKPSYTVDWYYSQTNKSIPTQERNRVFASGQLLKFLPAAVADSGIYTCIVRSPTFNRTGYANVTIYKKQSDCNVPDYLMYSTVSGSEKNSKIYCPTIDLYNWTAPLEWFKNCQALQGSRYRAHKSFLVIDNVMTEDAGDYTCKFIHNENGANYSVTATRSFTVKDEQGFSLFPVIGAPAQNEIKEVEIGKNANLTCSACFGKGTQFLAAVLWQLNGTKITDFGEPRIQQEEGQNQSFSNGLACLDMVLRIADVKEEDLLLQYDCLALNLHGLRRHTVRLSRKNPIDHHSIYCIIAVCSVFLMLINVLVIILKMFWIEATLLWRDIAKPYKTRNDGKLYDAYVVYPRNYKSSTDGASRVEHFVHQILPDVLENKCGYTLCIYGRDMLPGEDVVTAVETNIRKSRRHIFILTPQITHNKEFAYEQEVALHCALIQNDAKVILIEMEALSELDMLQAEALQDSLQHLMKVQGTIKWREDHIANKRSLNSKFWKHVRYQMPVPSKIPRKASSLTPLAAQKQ
Starred values were filed as active, the others as inactive; i = inactive; ! = repeats disagree.

SMILES	ST2 IL33 inh
Cc1noc2ncnc(N3CCC(N4CCCC(C(=O)N5CCCC5)C4)CC3)c12 (configuration not stated)	i
O=C(NC1CC(=O)N(c2ccccc2)C1)c1ccc(Br)o1 (configuration not stated)	i
C=CCOc1ccc(/C=C2/SC(=Nc3ccccc3)NC2=O)cc1OCC	37%*
CC(C)Cn1cc(C(=O)NC2CCCC2)c2c3ccccc3n(C)c2c1=O	i
N#Cc1c(N)n(CCN2CCOCC2)c2nc3ccccc3nc12	36%*
COc1ccc(CNC(=O)c2cc(-c3ccc4c(c3)OCO4)on2)cc1	i
CNc1ccccc1[N+](=O)[O-]	i
COCc1nc2ccccc2n1CCOc1ccc(C(C)(C)C)cc1	i
COc1cc(C(=O)N2CC[C@H](CO)[C@H](O)C2)ccn1	i
CSc1nc2c(c(=O)[nH]1)C(c1ccc3c(c1)OCO3)C1=C(CC(C)(C)CC1=O)N2 (configuration not stated)	i
Cc1ccccc1Cn1c(-c2ccccc2F)nc2ccccc2c1=O	i
C=CCNC(=O)/C(=C/c1ccc2c(c1)OCO2)NC(=O)c1ccccc1Cl	i
CC1CCCCN1S(=O)(=O)c1ccc(NC(=O)c2ncn[nH]2)cc1 (configuration not stated)	i
CNC(=O)c1cccnc1N1CCC(N2CCCC(C(=O)N3CCCC3)C2)CC1 (configuration not stated)	33%*
CNc1nc(N2CCOC(C(F)(F)F)C2)ncc1F (configuration not stated)	i
COc1ccc2cc3cc(C(=O)N4CCN(c5cccc(Cl)c5)CC4)oc3nc2c1	i
CNc1nc(C(=O)N2CCC3(CCCN(C)CC3)CC2)cs1	i
CCc1ccccc1NC(=O)CN(C)S(=O)(=O)c1ccc(Br)cc1	i
COc1ccc(C(=O)CSc2nnc(C(O)c3ccccc3)n2-c2ccccc2)cc1 (configuration not stated)	i
COC(=O)[C@@H]1Cc2ncn(Cc3ccc(OC)cc3)c2CN1Cc1cccc(C#N)c1	41%*
CCOc1ccc(C2CC(c3ccc(Cl)cc3)n3nc(N)nc3N2)cc1 (configuration not stated)	i
Cc1ccc(NC(=O)COc2ccc(C)cc2)cc1	i
CCN(CC)c1ccc(N)c(C)c1	53%*
C=CCn1c(CN2CCC3(CCOCC3)CC2)nc2ccccc21	i
c1ccc(C2=NN3COc4ccccc4C3C2)cc1 (configuration not stated)	i
SMILES	ST2 IL33 inh
Cc1cc(CSc2ccccc2)ccc1NC(=O)C(C)N(c1ccccc1)S(C)(=O)=O (configuration not stated)	i
COc1ccc(N2CCN(CCCNC(=O)c3cccn3-c3nnc(N4CCCCC4)s3)CC2)cc1	31%*
Cc1ccc(-c2nc3cnccn3c2Nc2ccc3c(c2)OCO3)o1	i
CCN(CC)C(=O)[C@@H]1C[C@@H](N)CN1C(=O)Cc1ccc2nc(C)[nH]c2c1	i
OCCC1CN(CC2=Cc3cc(Cl)ccc3OC2)CCN1C1CCCC1 (configuration not stated)	i
O=C1C(=O)N(CCN2CCOCC2)C(c2ccc([N+](=O)[O-])cc2)C1=C(O)c1ccccc1 (configuration not stated)	i
Cc1cccc(N=C2SCC(=O)N2c2cccc(C)c2)c1	i
Cc1cc(C)n(C(C)CNC(=O)CC(=O)Nc2cc(Cl)ccc2C)n1 (configuration not stated)	i
Cn1ccnc1SCC(=O)Nc1ccc(Cl)cc1	i
Cc1noc(C)c1S(=O)(=O)NCc1ccccc1	i
Cn1c(=O)c2c(-c3ccccc3)n3ncccc3c2n(C)c1=O	i
CCOc1cc(/C=C2/SC(=O)NC2=O)ccc1OCc1ccccc1	i
COCCNC(=O)CSc1n[nH]c(C)c1[N+](=O)[O-]	i
N#Cc1nc(COc2ccccc2)oc1NCc1ccc(F)cc1	34%*
O=C(c1ccc2c(c1)C1C=CCC1C(c1ccc(Cl)cc1)N2)N1CCOCC1 (configuration not stated)	63%*
CCOc1ccc2sc(C=NC3CCCCC3)c(O)c2c1	41%*
COc1cc(O)cc2c1-c1ccc(O)cc1CC2	i
CC1CCCC(C)N1CCNC(=O)C1CC(=O)N(C2CCCCCC2)C1 (configuration not stated)	i
Cc1ccc(Nc2cc(C)nc(Nc3ccc(NC(=O)c4ccc(Br)o4)cc3)n2)cc1	i
COCc1c(C(=O)NCc2ccc3c(c2)CCCN3C)cnn1-c1ncc(C)c(-c2cccs2)n1	39%*
COC(=O)c1c(C)oc2ccc(OCc3ccccc3C)cc12	i
O=[N+]([O-])c1ccc2nc(/C=C/c3ccco3)[nH]c2c1	32%*
CCN(C(=O)c1cnn(C(C)C)c1)C(C)CO (configuration not stated)	i
Cc1ccc2nc(C)cc(NCc3cccnc3)c2c1	i
CC(=O)N(CN1C(=O)CCC1=O)c1cccc(Cl)c1	i
SMILES	ST2 IL33 inh
Cn1cc(CNC(=O)NC2CCCCC2)cn1	i
O=C(O)c1ccccc1CN1CCC2(CCOCC2)CC1	i
CSC1=N/C(=C\c2cc3c(cc2Br)OCO3)C(=O)S1	i
Cc1cccc(-c2noc([C@@H]3C[C@@H](O)CN3Cc3cc4ccccc4o3)n2)c1	i
COc1ccc(Nc2cc(C)nc(Nc3ccc(NC(=O)c4ccc(C(F)(F)F)cc4)cc3)n2)cc1	i
Cc1ccc(CN2CC[C@H](c3nnc(-c4cccnc4)o3)C2)cc1	i
Cc1ccc(Nc2cc(C)nc(Nc3ccc(NC(=O)Cc4ccccc4)cc3)n2)cc1	i
COc1ccc2c(c1)N(C(=O)C(C)N1C(=O)c3ccccc3C1=O)C(C)(C)C=C2C (configuration not stated)	i
C=CC(C)(O)CC/C=C(\C)CCC(O)C(C)(C)O (configuration not stated)	43%*
COCc1nc(N(C)Cc2cc(-c3cccnc3)no2)c2cnn(C)c2n1	i
Cn1cnc2cc(NCc3ccc(Br)cc3)ccc21	i
COc1cc(/C=C2/C(=O)NN(c3ccc(Cl)cc3)C2=O)cc(OC)c1O	30%*
CC1=C(/C=C/c2ccc(Cl)cc2Cl)C(=O)c2ccccc2C1=O	37%*
O=[N+]([O-])c1cc(N=Cc2nc(-c3ccccc3F)oc2O)ccc1Cl	i
COc1cccc(OCC(O)CN2CCOCC2)c1 (configuration not stated)	i
COc1ccc2oc(=O)c(NC(=O)/C=C/c3ccc(Cl)cc3Cl)cc2c1	i
NC(=O)c1ccccc1NC(=O)CCC1CCCCC1	i
Cc1ccc(C2Nc3ccc(C(=O)c4ccccc4)cc3NC3=C2C(=O)CCC3)cc1 (configuration not stated)	i
CCOC(=O)c1ccc(CN(Cc2ccncc2)S(=O)(=O)c2ccc(C)cc2)cc1	i

Assay outcomes from PubChem.
